Pol kappa inh: DNA polymerase kappa (human) inhibition. 400,000 compounds, 0.53% hits. Potency, µM (doses to about 107 µM), for inactives: at the top dose activity, negative = inhibition, hits mostly inhibitors. purified Pol kappa, fluorescent DNA synthesis assay, 10 min. Q9UBT6; further: potency means the concentration at half of the fitted maximal effect; on the % scale 0 is the no-effect control and ±100 the full control effect
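Fluorescent qHTS in 1536-well format: enzyme (10 nM) and compound sat 15 min at room temperature before 50 nM substrate (final) was added. Signal taken at 0 and 10 min; no-enzyme buffer wells were negative controls.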
Pol eta inh: DNA polymerase eta (human) inhibition. AID 588591. 390,000 compounds, 1.2% hits. Potency, µM (titrated, usually from 114 µM), inactives show at the highest dose activity change, negative = inhibition, most hits filed as inhibitors. recombinant Pol eta, fluorescent DNA replication assay; further: potency means the concentration at half of the fitted maximal effect; on the % scale 0 is the no-effect control and ±100 the full control effect
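Fluorescent replication assay: 50 nM final substrate added after a 15 min room-temperature compound preincubation with 10 nM enzyme. Signal taken at 0 min and again at 10 min.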
WRN helicase inh: inhibitors of human WRN helicase; Potency, µM (highest dose often 114 µM), for the others: at the top dose activity change, negative = inhibition, actives largely listed as inhibitors; Q14191; 360,000 compounds, 0.46% hits; AID 651768; WRN helicase unwinding, fluorescent forked duplex, kinetic; further: potency means the concentration at half of the fitted maximal effect; on the % scale 0 is the no-effect control and ±100 the full control effect; nearly all actives have a fitted effect of over 55% in size
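Enzyme (20 nM final) and test compound sit together 15 min at room temperature before substrate addition. Substrate is a single-forked duplex oligonucleotide (100 nM) labelled with fluorophore and quencher, with 2 mM ATP; helicase unwinding raises red fluorescence, read kinetically.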
POLI inh: blocks human DNA polymerase iota activity. Q9UNA4. Pol iota fluorescent replication assay, 10 min. Potency, µM (titrated, usually from 115 µM), inactives show at the highest dose activity, negative = inhibition, actives largely listed as inhibitors. 390,000 compounds, 1% hits. AID 588590; further: potency means the concentration at half of the fitted maximal effect
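Pol iota at 10 nM preincubated 15 min with compounds at room temperature; reaction started with fluorescent substrate, 50 nM final. Fluorescence read kinetically at 0 and 10 min; buffer-only wells as negative control.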
PI5P4Ka inh: blocks human PI5P4K alpha kinase activity | PI5P4Kalpha enzyme, ADP-Glo luminescence, 60 min; hits give low values | max response, % | P48426 | 330,000 compounds, 1.2% hits | AID 652105; active means max response of -50% or lower; inconclusive means between -30% and -50%; inactive means -30% or higher; further: value at the top dose of about 77 µM; on the % scale 0 is the no-effect control and ±100 the full control effect
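Luminescence from ADP-Glo served as readout of PI5P4Kalpha activity in a qHTS format. Reaction: enzyme, substrate, compound, ATP at 5 microM final, 60 min at RT.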
Pol beta inh: inhibitors of human DNA polymerase beta. P06746. Pol beta primer extension/strand displacement, fluorescence kinetic. 340,000 compounds, 1.3% hits. Potency, µM (top dose mostly 114 µM), for inactives: at the top dose activity change, negative = inhibition, actives largely listed as inhibitors; further: potency means the concentration at half of the fitted maximal effect; on the % scale 0 is the no-effect control and ±100 the full control effect
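Enzyme-only controls used 10 nM Pol beta; buffer lacking enzyme served as negative control. Compound preincubated 15 min, then 50 nM substrate added; 0 and 10 min reads at room temperature.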
An asterisk follows results filed as active; ? = inconclusive; nt = no result shown; ! = not active in a repeat; [ ] = dose if it differs, or a comment. The list is not random: actives were taken first. Their share in the collection is about 2.8%. Unless noted, the call rests on the fitted dose curve; in most records, active means well fitted curve in the direction sought with a large enough effect; inconclusive means small, poorly fitted or top-dose-only effect, or another doubt; inactive means no such curve, though single readings can be large; an effect the other way counts as inactive or inconclusive.

SMILES	Pol kappa inh	Pol eta inh	WRN helicase inh	POLI inh	PI5P4Ka inh	Pol beta inh
CCOc1cccc(CNn2cnnc2)c1OCc1ccccc1Cl	-4%	2%	-8%	-9%	2	8%
CCOCCCNC(=O)c1ccc(CS(=O)(=O)Cc2ccccc2F)o1	89µM*	?	-8%	-19%[58.9 µM]	nt	2%
COc1ccc(Nc2cc(C)nc3ccc(OC)cc23)cc1	-22%	-12%	-27%	?	-3	22µM*
O=C(/C=C/c1ccccc1)CC(=O)c1ccccc1O	-29%	-17%	-14%	14%	1	2%
S=C(NNC(=S)Nc1ccccc1)Nc1ccccc1	-10%	-21%	-18%	109%	-20	0%
O=c1ccc2cc(O)c(O)cc2o1	3.5µM*!	-2%	-10%	?	-6	0%
CCCCN1CC(=O)N2[C@H](c3ccc(Cl)cc3)[C@@H]3C(=O)N(CC)C(=O)[C@@H]3[C@]2(C)C1=O	1%	-18%	13%	33%	2	18%
Cc1c(-c2ccc(Cl)cc2)oc(=O)c2c(N)n(-c3ccccc3)nc12	-13%	?	-32%	-4%	15	13µM*
COc1ccc(CCn2c(NN=C(C)C)nc3c2c(=O)[nH]c(=O)n3C)cc1	-24%	0%	-4%	?	-19	0%
CC(/C=C/c1ccccc1F)=N\NC(=O)c1ccccc1	0%	-18%	-3%	121%	9	1%
Cn1cc(-c2cc3n(n2)CCC(=O)N3CCCC(=O)Nc2ccc(Cl)cc2)c2ccccc21	3%[60.1 µM]	-11%	nt	89µM*	nt	?
O=C(NC(Cc1ccccc1)C(=O)O)/C(=C\c1ccco1)NC(=O)c1ccccc1 (stereo unspecified)	-27%	14µM*	-27%[57.1 µM]	?	-10	40µM*
COc1cc(CNc2ncnc3c2ncn3[C@H]2CN(Cc3ccco3)C[C@@H](CO)O2)cc(OC)c1OC	nt	nt	2%	nt	-6	nt
CC(C)(C)c1ccc(CN(Cc2ccco2)c2cnc(S(C)(=O)=O)nc2C(=O)Nc2ccc(F)cc2)cc1	1%	-20%	nt	11%	nt	17%
N#C/C(=C\c1ccc(Sc2ccccc2)o1)c1nc2ccccc2[nH]1	-30%	?	?	-4%	-2	40µM*
CCc1nnc(NC(=O)CSc2ccc(-c3nc4ccccc4[nH]3)cn2)s1	-32%	?	-25%	?	nt	35µM*
O=C(Cc1cc(=O)[nH][nH]1)N/N=C/C=C/c1ccccc1	-31%	14µM*	?	?	-60*	-14%
O=C(COc1ccc(Cl)cc1Cl)Nc1ccc(C(=O)Nc2ccccc2C(=O)O)cc1	-33%	8%	-29%	?	-57*	32µM*
CC(C)CCn1c(SCC(=O)N2CC(=O)Nc3ccccc32)nc2scc(-c3cccs3)c2c1=O	?	?	-12%	?	-67*	22µM*
COc1cccc(-c2n[nH]c(=S)n2Cc2ccco2)c1	-94%	35µM*	5%[11.6 µM]	?	?	?
Cn1c(CSCc2ccccc2)nnc1SCC(=O)Nc1ccc(C(=O)O)cc1	-18%	-6%	-4%	3%	-73*	19%
O=C(CNS(=O)(=O)c1ccc(Br)cc1)OCc1cc(=O)n2cc(Br)ccc2n1	nt	nt	nt	nt	nt	35µM*
CC[C@H](C)/C=C/C1=CC2=C(Cl)C(=O)[C@@]3(C)OC(=O)C(C(=O)[C@H](C)[C@@H](C)O)=C3C2=CO1	?	18µM*	?	?	-81*	nt
COC(=O)c1cc2oc3ccccc3c2n1CC(=O)Nc1cc(OC)cc(OC)c1	8%	-1%	nt	-27%	nt	34%
Cc1cc(C(=O)CSc2nnc(-c3ccccc3)n2-c2ccccc2)c(C)n1-c1ncn[nH]1	?	20µM*	?	?	2	40µM*
SMILES	Pol kappa inh	Pol eta inh	WRN helicase inh	POLI inh	PI5P4Ka inh	Pol beta inh
Oc1ccc(NCc2cccc(OCc3ccc(F)cc3)c2)cc1	-20%	-20%	8%	22µM*	-6	15%
Cc1ccc(-c2ccc(=O)n(CC(=O)N3CCN(c4cc(Cl)ccc4C)CC3)n2)cc1	-4%	-3%	0%	17%	nt	23%
NC(=O)CN1CCN(C(=O)NC2CCCCC2)CC1	22%	-9%	-1%	12%	3	32µM*
COc1ccc(CC(=O)NNc2ncnc3c2cnn3-c2ccc(C)cc2)cc1OC	-7%	-4%	-7%	11%	1	6%
OCCN1CCN(c2nccn3ccnc23)CC1	nt	nt	1%	nt	1	nt
O=C1C=CC(=O)c2c1ccc1c2ccc2ccccc21	-19%[12 µM]	nt	nt	nt	nt	nt
O=[N+]([O-])c1cc2no[n+]([O-])c2cc1N1CCCCC1	?	16µM*	?	?	-80*	nt
CCC(=O)Nc1cccc(NC(C)=O)c1	nt	nt	nt	nt	nt	22µM*
O=C(CCCN1C(=O)NC2(CCCC2)C1=O)Nc1ccc(Cl)c(S(=O)(=O)N2CCOCC2)c1	-1%	-12%	-1%	6%	-4	nt
COc1cc(/C=C(\C#N)c2[nH]nc(N)c2C#N)cc(OC)c1O	-20%	?	?	?	-64*	?
COc1ccc(/C=C2\SC(=S)N(CCCC(=O)Nc3ccc(O)cc3)C2=O)cc1	8%	17%	-7%	7%	7	-1%
COc1ccc(-c2cc3nc4ccccc4n3c(N)c2C#N)cc1	-6%	-10%	-8%	20%	-12	4µM*
O=C(O)C1Cc2ccccc2CN1S(=O)(=O)/C=C/c1ccccc1 (stereo unspecified)	-16%	-20%	-1%	36%	-3	-3%
Cc1cc2ccccc2c(=O)n1CC(=O)NCC(=O)N(C)C1CCCCC1	-3%	-11%	2%	5%	0	0%
CC(C)=CC(=O)Oc1ccc(C(=O)N(C)c2ccccc2I)cc1	-3%	nt	nt	4%	nt	nt
O=C1NC(=S)S/C1=C\c1ccc2ccccc2c1	-16%	7%	-5%	-7%	-62*	28%
CCN(CC(=O)Nc1c(F)cccc1F)C(=O)c1ccc(NC(=O)CC2SC(N3CCCC3)=NC2=O)cc1 (stereo unspecified)	2%	-11%	10%	-9%	5	nt
O=C(NNc1nc(-c2ccc(F)cc2)cs1)c1ccccc1	-6%	-20%	-24%	61%	-53*	0%
Cc1ccc(S(=O)(=O)c2ccc([N+](=O)[O-])o2)cc1	-12%	9%	14µM*	18µM*	6	nt
